Measurements reported in the supplement of paper PMC8253809.
Values joined by “and” are separate entries in the source; they are usually repeats but may differ in a detail not shown here. Equal values may be shown once.

Tests used:
Assay in all cases: growth inhibition (% activity, log2 RLU normalised to DMSO / staurosporine); higher = more growth inhibition
Conditions in all cases: 33 µM
DIPGX29 = tested on: DIPGX29 (H3.3 K27M diffuse intrinsic pontine glioma line)
In short: (§1)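 In triplicate, pHGG cell lines and H9-derived neural stem cells were treated for 7 days at 37 °C, 5% CO2 with approved drugs at a single final concentration of about 33 μM, added by pin tool. CellTiter-Glo luminescence, after log2 transformation, was normalised on each plate to % activity between solvent and positive control wells. Growth inhibition is reported as the median across replicates.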

DIPGX37 = tested on: DIPGX37 (H3.3 K27M diffuse intrinsic pontine glioma line)
In short: as §1

DIPGX7 = tested on: DIPGX7 (H3.3 K27M diffuse intrinsic pontine glioma line)
In short: as §1

DIPGX9 = tested on: DIPGX9 (diffuse intrinsic pontine glioma line)
In short: as §1

HGGX39 = tested on: HGGX39 (paediatric high-grade glioma line)
In short: as §1

HGGX6 = tested on: HGGX6 (H3.3 G34R paediatric high-grade glioma line)
In short: as §1

HNSC = tested on: HNSC
In short: as §1

SUDIPGIV = tested on: SUDIPGIV (diffuse intrinsic pontine glioma line)
In short: as §1

SUDIPGVI = tested on: SUDIPGVI (diffuse intrinsic pontine glioma line)
In short: as §1

SUDIPGXIII = tested on: SUDIPGXIII (diffuse intrinsic pontine glioma line)
In short: as §1

Row | SMILES | growth inhibition (DIPGX29) | growth inhibition (DIPGX37) | growth inhibition (DIPGX7) | growth inhibition (DIPGX9) | growth inhibition (HGGX39) | growth inhibition (HGGX6) | growth inhibition (HNSC) | growth inhibition (SUDIPGIV) | growth inhibition (SUDIPGVI) | growth inhibition (SUDIPGXIII)
1 | O=C(O[C@H]1C[C@H]2CC[C@@H](C1)[N+]21CCCC1)C(O)(c1ccccc1)c1ccccc1 | -4.33% | -1.91% | -0.848% | -3.62% | -4.77% | -4.81% | 20.6% | -1.98% | -6.45% | -0.149%
2 | C[N+]1(C)[C@@H]2C[C@@H](OC(=O)[C@H](CO)c3ccccc3)C[C@H]1[C@@H]1O[C@@H]12 | -0.834% | 1.29% | 0.707% | 0.849% | 2.27% | 2.07% | -1.37% | -0.286% | 0.639% | 0.798%
3 | CN1[C@@H]2C[C@@H](OC(=O)[C@H](CO)c3ccccc3)C[C@H]1[C@@H]1O[C@@H]12 | -4.79% | -2% | -0.341% | -2.82% | -2.31% | -3.37% | 23.8% | -3.93% | -9.6% | 0.487%
4 | CC[C@@H](C(N)=O)N1CCCC1=O | 1.34% | -1.57% | 0.427% | -0.877% | -1.17% | -3.23% | -0.905% | -1.25% | -0.784% | 0.999%
5 | CC(=O)O[C@H]1C[C@@H]2CC[C@@H]3[C@H](CC[C@@]4(C)[C@H]3C[C@H]([N+]3(C)CCCCC3)[C@@H]4OC(C)=O)[C@@]2(C)C[C@@H]1[N+]1(C)CCCCC1 | -1.09% | 0.743% | -0.188% | 0.99% | -0.431% | 1.2% | -0.41% | -0.385% | 0.196% | 
6 | C[C@]12CC[C@H]3[C@@H](CC[C@@]45O[C@@H]4C(O)=C(C#N)C[C@]35C)[C@@H]1CC[C@@H]2O | 0.975% | -2.98% | 3.34% | -0.94% | 3.74% | 0.2% | -3.23% | -0.766% | -0.488% | -1.34%
7 | CN(C)[C@@H]1C(=O)C(C(N)=O)=C(O)[C@@]2(O)C(=O)C3=C(O)c4c(O)cccc4[C@@](C)(O)[C@H]3[C@H](O)[C@@H]12 | 0.568% and -1.27% | 1.33% and -2.42% | 0.754% and -1.23% | 1.93% and -1.22% | 2.88% and -0.945% | 1.26% and -1.1% | 0.393% and 0.992% | 2.12% and -1.5% | -1.25% and -0.24% | 1.12% and 0.41%
8 | CCN(C)C(=O)Oc1cccc([C@H](C)N(C)C)c1 | -0.955% | -0.495% | 1.09% | 0.618% | 1.41% | 0.109% | 4.36% | -1.75% | -2.42% | -0.000881%
9 | CCOC(=O)c1cncn1[C@H](C)c1ccccc1 | 1.12% | 2.21% | 2.54% | 2.62% | 1.86% | 2.36% | 3.19% | -0.15% | 2.48% | 0.0732%
10 | NCC1(CC(=O)O)CCCCC1 | 2.13% and 0.326% | 4.84% and 0.615% | 3.15% and 1.16% | -0.041% and -0.903% | 2.36% and -1.3% | 2.04% and -2.75% | 2.28% and -0.457% | 1.22% and -1.85% | 2.85% and -1.96% | -1.15% and -0.111%
11 | CN(C)[C@@H]1C(=O)C(C(N)=O)=C(O)[C@@]2(O)C(=O)C3=C(O)c4c(O)ccc(Cl)c4[C@@](C)(O)[C@H]3C[C@@H]12 | 3.18% | 4.29% | 3.71% | 3.16% | 4.59% | 3.5% | 2.92% | 2.12% | 3.1% | -1.15%
12 | Cc1cccc(C)c1NC(=O)CN1CCCC1=O | -3.64% | -1.99% | -0.96% | -1.24% | -0.565% | -3.14% | 6.05% | -2.89% | -1.55% | -1.38%
13 | C[C@]12CC[C@H](O)CC1=CC[C@@H]1[C@@H]2CC[C@]2(C)C(=O)CC[C@@H]12 | 2.61% | 1.45% | 2.22% | 1.17% | 3.44% | 4% | 3.63% | 2.37% | 3.47% | 1.67%
14 | Cc1cccc(C)c1NC1=NCCCS1 | -3.36% | -1.28% | -0.135% | -0.817% | -0.494% | 0.819% | -4.34% | 2.42% | -4.55% | 0.0734%
15 | Nc1nc(N)nc(NC2CC2)n1 | 0.786% | 3.68% | 1.03% | 0.525% | 0.614% | -0.225% | 1.21% | 1.07% | 2.19% | 0.454%
16 | CN1C2CC(O)CC1C1OC12 (stereo not drawn) | -2.42% | -0.452% | -1.33% | 0.803% | -1.67% | -0.472% | -2.89% | -1.37% | -0.226% | 
17 | C#C[C@]1(O)C=C[C@H]2[C@@H]3CCC4=CC(=O)CC[C@@H]4[C@H]3CC[C@@]21CC | 1.62% | 0.668% | 0.599% | 1.55% | 1.48% | 3.32% | 0.901% | 0.673% | 1.89% | 0.6%
18 | C#C[C@]1(O)CC[C@H]2[C@@H]3CCC4=CC(=O)CC[C@]4(C)[C@H]3CC[C@@]21C | 0.66% | 2.06% | 2.92% | 3.05% | 1.6% | 0.344% | 5.86% | 0.623% | 2.6% | 0.296%
19 | NCC(O)c1ccc(O)cc1 (stereo not drawn) | -0.0577% | 1.17% | 0.265% | -0.182% | 2.12% | -2.95% | 22.2% | 1.19% | -3.26% | -3%
20 | C=C(C)[C@@H]1[C@H]2OC(=O)[C@@H]1[C@]1(O)C[C@H]3O[C@]34C(=O)O[C@H]2[C@]14C | -0.435% | 1.09% | -0.608% | 0.386% | 1.14% | 0.986% | -1.08% | -0.711% | 2.74% | 0.384%

Row | SMILES | growth inhibition (DIPGX29) | growth inhibition (DIPGX37) | growth inhibition (DIPGX7) | growth inhibition (DIPGX9) | growth inhibition (HGGX39) | growth inhibition (HGGX6) | growth inhibition (HNSC) | growth inhibition (SUDIPGIV) | growth inhibition (SUDIPGVI) | growth inhibition (SUDIPGXIII)
21 | c1ccc2c(c1)sc1ccccc12 | -2.47% | -0.0217% | -2.61% | -1.01% | -2.68% | -1.23% | -4.08% | -1.98% | -1.87% | 1.54%
22 | CCCCCCCCCCCCCCCC[n+]1ccccc1 | 59.1% | 58.4% | 62.7% | 52.2% | 59.6% | 35.8% | 76.6% | 55.8% | 62.8% | 72.8%
23 | CNC1CC(N)C(O)C(OC2OC(CO)C(O)C3OC4(OC(C(N)CO)C(O)C(O)C4O)OC23)C1O (stereo not drawn) | 4.68% | 1.71% | 0.134% | 3.12% | -0.261% | 1.68% | 1.11% | 3.64% | 1.16% | -0.132%
24 | CC(NC(C)(C)C)C(=O)c1cccc(Cl)c1 (stereo not drawn) | -0.525% | -0.598% | -1.27% | 0.229% | 1.55% | 0.445% | -1.56% | 0.0304% | -0.145% | 0.264%
25 | C[C@@H]1CC[C@H]2[C@@H](C)C(=O)O[C@@H]3O[C@@]4(C)CC[C@@H]1[C@]32OO4 | 3.47% | -0.962% | 4.12% | 4.81% | 4.98% | 4.39% | 14.5% | 12.8% | -4.44% | 20.5%
26 | CNCC(=O)c1ccc(O)c(O)c1 | -1.95% | 2.52% | -0.724% | -0.688% | 0.248% | -0.714% | -1.87% | 0.154% | -1.65% | 3.12%
27 | N[C@@H]1C[C@H]1c1ccccc1.N[C@H]1C[C@@H]1c1ccccc1 | 1.4% | 3.63% | 2.09% | -0.549% | 5.28% | 2.4% | 3.66% | 1.14% | 3.88% | 0.0986%
28 | CC(C)NCC(O)c1ccccc1Cl (stereo not drawn) | 0.364% | -1.04% | -0.863% | -0.306% | 2.3% | 1.8% | -2.5% | 0.901% | 0.486% | -0.265%
29 | O=P1(NCCCl)OCCCN1CCCl (stereo not drawn) | -2.21% | -0.766% | 5.61% | 0.389% | 3.87% | -0.383% | -5.21% | -2.15% | -7.65% | -1.43%
30 | N.N.[Cl][Pt][Cl] | -1.13% | 0.384% | 0.191% | 0.402% | -0.146% | -3.02% | -5.11% | -3% | -1.15% | 1.82%
31 | CC(C)N(CCNC(=O)CN1CCCC1=O)C(C)C | 2.94% | 3.86% | 1.76% | 4.77% | 3.31% | 3.19% | 1.2% | -0.694% | 3.19% | 2.1%
32 | CCC1(c2ccc(N)cc2)CCC(=O)NC1=O (stereo not drawn) | -0.867% | 0.792% | 0.848% | 0.885% | 1.68% | 2.54% | -1.67% | -1.8% | 0.634% | -0.67%
33 | CN(C)C(=O)Oc1cccc([N+](C)(C)C)c1 | -3.32% | 0.574% | -0.239% | -1.38% | -0.512% | -1.84% | -0.376% | -1.46% | -1.83% | 1.72%
34 | CC(=O)OC12COC1CC(O)C1(C)C(=O)C(O)C3=C(C)C(O)CC(O)(C(OC(=O)c4ccccc4)C21)C3(C)C (stereo not drawn) | 7.46% | 3.33% | 4.76% | 9.41% | 14.7% | 6.8% | 11.9% | 21.5% | 1.87% | 3.01%
35 | Cn1c(CCCC(=O)O)nc2cc(N(CCCl)CCCl)ccc21 | 3.01% | 2.76% | 2.34% | 11.2% | 4.99% | 3.4% | 48.6% | -0.00689% | 1.43% | -0.487%
36 | COc1ccc(C(=O)N2CCCC2=O)cc1 | 0.75% | 0.424% | 2.24% | 0.251% | -0.804% | -0.258% | 0.808% | -2.06% | -5.15% | -1.15%
37 | COc1ccc(OC)c(C(O)C(C)N)c1 (stereo not drawn) | 0.864% | 2.94% | -0.264% | 0.24% | 3.05% | 1.53% | 1.54% | 0.0544% | 3.12% | -0.103%
38 | CCCN1C[C@H](CSC)C[C@@H]2c3cccc4[nH]cc(c34)C[C@H]21 | -0.00648% | -1.76% | -0.373% | -0.427% | 1.29% | 2.2% | -2.99% | 0.236% | 0.348% | -3.14%
39 | CCC1(C)CC(=O)NC(=O)C1 | -3.05% | -2.24% | 4.09% | -2.78% | -4.36% | -4.73% | 7% | -2.82% | -6.09% | -0.846%
